The results in this text go back to PubChem BioAssay (Tox21).

Where “and” joins values, the source holds several entries; their conditions need not be identical. Equal values may be shown once. More than one record can exist for a structure, and the calls need not agree. Calls of active or inactive are those of the source. Unless noted, calls come from the whole dose curve; as a rule, active = well fitted curve in the direction sought with a large enough effect in the repeat runs; inconclusive = weak or mixed curves; inactive = no such curve, though single readings can be large; an effect the other way counts as inactive or inconclusive.

Assay [1] is described as follows: qHTS assay to identify small molecule antagonists of the glucocorticoid receptor (GR) signaling pathway - cell viability counter screen (AID 720693). Note: nearly all actives have a fitted effect of over 55% in size. Note: potency is the fitted concentration of half-maximal effect. Background: qHTS replaces the single test concentration by a dilution series.
A short description of assay [2]: qHTS assay for identifying genotoxic compounds that show differential cytotoxicity against isogenic chicken DT40 cell lines with known DNA damage response pathways - wild type cell line (AID 743012). Note: nearly all actives have a fitted effect of over 60% in size. Note: potency is the fitted concentration of half-maximal effect. Put shortly: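 Luminescent ATP viability signal (CellTiter-Glo, 30 min RT) recorded after wild type DT40 cells were incubated with compounds for 40 h at 37 C/5% CO2.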

The nature of assay [3]: qHTS assay for identifying genotoxic compounds that show differential cytotoxicity against isogenic chicken DT40 cell lines with known DNA damage response pathways - Rad54/Ku70 mutant cell line (AID 743015). Note: nearly all actives have a fitted effect of over 60% in size. Note: potency is the fitted concentration of half-maximal effect.
The nature of assay [4]: qHTS assay to identify small molecule antagonists of the androgen receptor (AR) signaling pathway - cell viability counter screen (AID 743033; note: nearly all actives have a fitted effect of over 45% in size; note: potency is the fitted concentration of half-maximal effect).
A short description of assay [5]: qHTS assay to identify small molecule antagonists of the androgen receptor (AR) signaling pathway using the MDA cell line - cell viability counter screen (AID 743041; note: nearly all actives have a fitted effect of over 45% in size). Put shortly:
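Using the breast carcinoma line MDA-kb2 AR-luc, test chemicals were co-incubated with R1881 for 16 h; CellTiter-Fluor reagent, added at 15.5 h, provided a fluorescence measure of live cells.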

The nature of assay [6]: qHTS assay to identify small molecule antagonists of the thyroid receptor (TR) signaling pathway (AID 743065). Note: nearly all actives have a fitted effect of over 55% in size. Note: potency is the fitted concentration of half-maximal effect. Put shortly: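 Antagonism measured as loss of luciferase signal in GH3 cells stably carrying a TRE-luciferase reporter, co-treated with compound and T3 (1 nM final) for 23.5 h at 37 C. Viability was read in the same well by CellTiter-Fluor.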
In assay [7] the target is Estrogen receptor (Homo sapiens) (UniProt P03372). The experiment in a line: qHTS assay to identify small molecule antagonists of the estrogen receptor alpha (ER-alpha) signaling pathway (AID 743069; active = well fitted curve in the direction sought with a large enough effect in the signal ratio in the repeat runs, not every such curve was filed as active; inconclusive = weak or mixed curves, or effect the other way; inactive = no such curve, though single readings can be large or run the other way; the % refers to the signal ratio; note: potency is the fitted concentration of half-maximal effect). Put shortly:
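Fluorescence intensity from a beta-lactamase FRET substrate served as the read-out. Cells: HEK293 with stably integrated ER-alpha-UAS-bla reporter. Agonist 17beta-estradiol was co-added with compounds; incubation 18 hr at 37C, substrate 2 hr at room temperature.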

Assay [8] has the same target. The experiment in a line: qHTS assay to identify small molecule agonists of the estrogen receptor alpha (ER-alpha) signaling pathway using the BG1 cell line (AID 743079). Note: nearly all actives have a fitted effect of over 20% in size. Note: potency is the fitted concentration of half-maximal effect.
Assay [9] in a line: qHTS assay to identify small molecule antagonists of the estrogen receptor alpha (ER-alpha) signaling pathway using the BG1 cell line - cell viability counter screen (AID 743081).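 Note: compound given together with 17beta-estradiol as the ER stimulus; series mostly up to about 70 µM; nearly all actives have a fitted effect of over 45% in size.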
Assay [10] in a line: qHTS assay to identify small molecule antagonists of the thyroid receptor (TR) signaling pathway - cell viability counter screen (AID 743064). Note: nearly all actives have a fitted effect of over 50% in size. Note: potency is the fitted concentration of half-maximal effect. Put shortly:
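GH3.TRE-Luc cells, 4 h pre-plating; cpd + T3 1 nM final; 37 °C 23.5 h; CellTiter-Fluor 30 min; fluorescence read.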

Assay [11] deals with thyroid hormone receptor (rat, GH3 cells). The assay is described as follows: qHTS assay to identify small molecule agonists of the thyroid receptor (TR) signaling pathway (AID 743066; calls by dose curve).
Assay [12] can be described thus: qHTS assay to identify small molecule antagonists of the estrogen receptor alpha (ER-alpha) signaling pathway - cell viability counter screen (AID 743074; calls by dose curve; note: nearly all actives have a fitted effect of over 45% in size).
Assay [13] has as its target Estrogen receptor (Homo sapiens) (UniProt P03372). The assay is described as follows: qHTS assay to identify small molecule agonists of the estrogen receptor alpha (ER-alpha) signaling pathway (AID 743075; calls by dose curve; note: potency is the fitted concentration of half-maximal effect).
Assay [14] can be described thus: qHTS assay to identify small molecule antagonists of the estrogen receptor alpha (ER-alpha) signaling pathway using the BG1 cell line (AID 743080; calls by dose curve;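 note: BG1 cells stimulated with 17beta-estradiol alongside compound; series mostly up to about 70 µM; nearly all actives have a fitted effect of over 25% in size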). Put shortly:
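BG1Luc4E2, endogenous ER-alpha, 4xERE-luc; 5 d charcoal-stripped FBS, phenol red free; 24 h plating; cpd + 17beta-estradiol 21.5 h, 37 C/5% CO2; CellTiter-Fluor viability 30 min, then ONE-Glo luciferase 30 min RT.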

Assay [15] concerns the target Aromatase (Homo sapiens) (UniProt P11511). The experiment in a line: qHTS assay to identify aromatase inhibitors (AID 743083). Note: nearly all actives have a fitted effect of over 55% in size. Note: potency is the fitted concentration of half-maximal effect.
In assay [16] the target is Androgen receptor (Homo sapiens) (UniProt P10275). The assay is described as follows: qHTS assay to identify small molecule agonists of the androgen receptor (AR) signaling pathway using the MDA cell line (AID 743040; note: nearly all actives have a fitted effect of over 20% in size). Put shortly:
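Stable MMTV-luciferase reporter in MDA-kb2 cells; note the promoter carries GR as well as AR response elements. 16 h compound treatment, 37C, 0% CO2; ONE-Glo luminescence endpoint.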

The target is the same in assay [17]. The assay is described as follows: qHTS assay to identify small molecule antagonists of the androgen receptor (AR) signaling pathway using the MDA cell line (AID 743042; note: nearly all actives have a fitted effect of over 55% in size; note: potency is the fitted concentration of half-maximal effect). The essentials: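 Antagonist mode: compounds plus R1881 agonist added to MDA-kb2 AR-luc cells, incubated 16 h at 37C. Luciferase reporter luminescence quantified, with multiplexed CellTiter-Fluor readout for cell viability.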

The target is the same in assay [18]. The assay is described as follows: qHTS assay to identify small molecule antagonists of the androgen receptor (AR) signaling pathway (AID 743035; active = well fitted inhibition curve with a large enough effect in the signal ratio in the repeat runs, not every such curve was filed as active; inconclusive = weak or mixed curves, or effect the other way; inactive = no such curve, though single readings can be large or run the other way; the % refers to the signal ratio). Put shortly: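 Quantitative HTS of the Tox21 10K library used HEK293 AR-UAS-bla cells stimulated with R1881 alongside compound for 16 h at 37C, followed by beta-lactamase FRET detection (LiveBLAzer B/G, 2 h, RT).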

Assay [19] has the same target. The assay is described as follows: qHTS assay to identify small molecule agonists of the androgen receptor (AR) signaling pathway (AID 743036; active = well fitted activation curve with a large enough effect in the signal ratio in the repeat runs, with a control signal flat, not every such curve was filed as active; inconclusive = weak or mixed curves, or effect the other way; inactive = no such curve, though single readings can be large or run the other way; the % refers to the signal ratio). The essentials:
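AR-bla HEK293 cells, 2,000/well; 4 h preincubation 37C/5% CO2; compound (DMSO) 16 h at 37C; LiveBLAzer B/G FRET substrate 2 h RT; fluorescence intensity read-out.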

Estrogen receptor (Homo sapiens), sequence (P03372 whole entry, looked up): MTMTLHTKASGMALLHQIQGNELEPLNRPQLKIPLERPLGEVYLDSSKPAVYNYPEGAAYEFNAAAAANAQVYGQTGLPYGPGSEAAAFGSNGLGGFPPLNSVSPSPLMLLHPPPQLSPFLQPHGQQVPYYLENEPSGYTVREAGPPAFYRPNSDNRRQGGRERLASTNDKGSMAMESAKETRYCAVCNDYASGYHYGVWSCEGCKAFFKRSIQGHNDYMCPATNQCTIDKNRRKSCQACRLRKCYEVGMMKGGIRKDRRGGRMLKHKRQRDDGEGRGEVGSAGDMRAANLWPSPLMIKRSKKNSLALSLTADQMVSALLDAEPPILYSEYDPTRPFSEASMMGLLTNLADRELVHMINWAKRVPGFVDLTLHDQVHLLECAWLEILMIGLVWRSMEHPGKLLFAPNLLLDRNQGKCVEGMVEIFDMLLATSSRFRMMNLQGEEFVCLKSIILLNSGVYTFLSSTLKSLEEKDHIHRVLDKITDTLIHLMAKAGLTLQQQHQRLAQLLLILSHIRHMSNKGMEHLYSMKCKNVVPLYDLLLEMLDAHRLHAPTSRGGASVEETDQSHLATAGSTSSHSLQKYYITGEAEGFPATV
Androgen receptor (Homo sapiens), sequence (P10275 whole entry, looked up): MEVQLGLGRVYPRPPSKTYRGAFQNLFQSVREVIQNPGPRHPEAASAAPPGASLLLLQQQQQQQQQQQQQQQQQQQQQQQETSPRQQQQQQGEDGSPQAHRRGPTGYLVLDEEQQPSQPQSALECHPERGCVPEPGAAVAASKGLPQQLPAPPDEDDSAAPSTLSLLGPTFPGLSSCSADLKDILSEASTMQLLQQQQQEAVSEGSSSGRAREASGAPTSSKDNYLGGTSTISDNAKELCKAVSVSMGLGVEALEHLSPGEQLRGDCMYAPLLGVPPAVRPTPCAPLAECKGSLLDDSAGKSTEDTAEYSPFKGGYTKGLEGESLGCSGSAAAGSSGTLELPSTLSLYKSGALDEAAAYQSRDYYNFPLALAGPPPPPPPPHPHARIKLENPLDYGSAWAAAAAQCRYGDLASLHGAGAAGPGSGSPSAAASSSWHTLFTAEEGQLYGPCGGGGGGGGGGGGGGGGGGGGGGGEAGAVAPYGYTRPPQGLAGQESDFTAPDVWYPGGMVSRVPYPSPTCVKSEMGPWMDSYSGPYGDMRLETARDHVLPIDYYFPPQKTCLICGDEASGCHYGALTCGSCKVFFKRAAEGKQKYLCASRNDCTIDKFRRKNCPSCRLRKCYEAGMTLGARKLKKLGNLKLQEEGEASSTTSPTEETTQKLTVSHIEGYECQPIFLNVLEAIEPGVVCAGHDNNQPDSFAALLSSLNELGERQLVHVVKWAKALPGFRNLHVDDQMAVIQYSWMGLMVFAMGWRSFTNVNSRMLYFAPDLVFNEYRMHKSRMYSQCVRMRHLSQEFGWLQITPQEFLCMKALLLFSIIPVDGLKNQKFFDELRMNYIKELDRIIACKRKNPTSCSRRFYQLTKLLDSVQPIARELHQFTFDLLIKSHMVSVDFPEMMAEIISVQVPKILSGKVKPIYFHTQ
Aromatase (Homo sapiens), sequence (P11511 whole entry, looked up): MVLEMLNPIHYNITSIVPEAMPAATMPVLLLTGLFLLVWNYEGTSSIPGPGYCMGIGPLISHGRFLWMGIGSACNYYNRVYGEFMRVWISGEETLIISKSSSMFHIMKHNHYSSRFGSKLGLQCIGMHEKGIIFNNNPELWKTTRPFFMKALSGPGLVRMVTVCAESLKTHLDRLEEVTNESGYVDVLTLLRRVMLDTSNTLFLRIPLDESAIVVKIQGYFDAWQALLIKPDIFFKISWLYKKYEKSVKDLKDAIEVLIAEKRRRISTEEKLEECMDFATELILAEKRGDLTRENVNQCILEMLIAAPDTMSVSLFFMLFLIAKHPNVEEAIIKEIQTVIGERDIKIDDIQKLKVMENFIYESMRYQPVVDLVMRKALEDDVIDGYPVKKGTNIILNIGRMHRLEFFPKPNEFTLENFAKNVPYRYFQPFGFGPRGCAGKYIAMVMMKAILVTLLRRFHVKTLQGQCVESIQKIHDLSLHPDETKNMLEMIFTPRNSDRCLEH

As for `CC(c1ccc(O)cc1)(c1ccc(O)cc1)c1ccc(O)cc1`, the Potency entry in assay [1], in assay [4], in [5] and in [9] was “inactive” each time. The Potency was 27.3 µM (active) in [2]; 54.5 µM (active) in [3]; 61.1 µM (active) in [6]; 21.9 µM [inconclusive] (active) in assay [7]; 27.3 µM (active) in assay [8].
Turning to `CCOP(=O)(OCC)Oc1ccc([N+](=O)[O-])cc1`, the Potency result in assay [1], in [2], in assay [3], in assay [4], in assay [5] and in assay [10] was “inactive” each time. Besides, the Potency entry in [6], in assay [11], in assay [12] and in [9] was “inactive” throughout.
For the compound `Cn1sc(Cl)cc1=O`, the Potency result in assay [1], in assay [4], in [5], in [11], in assay [7] and in [12] was “inactive” throughout. Also, the Potency result in [13], in [8], in assay [14], in [9] and in assay [15] was “inactive” each time. The Potency entry in assay [2] was “inactive and 19.3 µM (active)”; in assay [3], “inactive and 54.5 µM (active)”; in assay [10], 68.6 µM (active).
As for `O=C(N[C@H](c1ccccc1)[C@@H]1CN2CCC1CC2)c1c(Cl)ccc(C(F)(F)F)c1Cl`, the Potency entry in assay [1], in [4] and in [12] was “inactive” throughout. Further, the Potency is 22 µM (active) in assay [2], 24.7 µM (active) in [3], 15.6 µM (active) in [10] and 39.2 µM (active) in assay [6].
With `C=C(C#N)CCC#N`, the Potency result in [1], in [2], in assay [3], in assay [4], in [5] and in assay [10] was “inactive” each time. Also, the Potency result in assay [6], in [11], in assay [7], in assay [12], in assay [13] and in [8] was “inactive” throughout. Besides, the Potency result in assay [14], in assay [9] and in [15] was “inactive” each time.
`O=Cc1ccc2c(c1)OCO2`: the Potency entry in assay [1], in [2], in assay [3], in [4], in [5] and in assay [10] was “inactive” throughout. Further, the Potency entry in assay [6], in [11], in assay [12], in assay [9] and in [15] was “inactive” each time.
As to `C=CCCl`, the Potency entry in assay [1], in assay [2], in assay [3], in [4], in [10] and in assay [6] was “inactive” throughout. In addition, the Potency entry in assay [11], in [7], in [12], in assay [14], in assay [9] and in [15] was “inactive” in each case. Further, the Potency is 57.6 µM [activator] (active) in [13] and 32.1 µM (active) in assay [8].
Consider `C/C(=C\c1ccccc1)[N+](=O)[O-]`, for which the Potency in [1] was 17.4 µM (active); in [2] it was 5.45 µM (active); in assay [4], 24.5 µM (active); in assay [17], 27.3 µM (active); in [10], 13.7 µM (active); in assay [6] it was 6.86 µM (active). The Potency was 2.45 µM [cytotoxic] (active) in assay [7] and 19.3 µM (active) in [15]. Also, the Potency result in [16] and in [13] was “inactive” in each case.
Take `C/C=C/C=O`: the Potency entry in assay [1], in [2], in [3], in assay [4], in assay [5] and in assay [10] was “inactive” throughout. The Potency result in assay [6], in [11], in [12], in [9] and in assay [15] was “inactive” throughout.
Take `c1ccc(C2CC2)c(OCC2=NCCN2)c1`: the Potency result in assay [1], in assay [2], in assay [4], in assay [18], in assay [16] and in assay [5] was “inactive” throughout. In addition, the Potency entry in assay [17], in assay [10], in assay [6], in assay [11], in assay [7] and in assay [12] was “inactive” throughout. The Potency entry in assay [13], in [8], in assay [14] and in [15] was “inactive” throughout. Also, the outcome in assay [19] was inactive.
For `Cc1cc(=O)[nH]o1`, the Potency result in assay [1], in [2], in assay [4], in [16], in [5] and in assay [17] was “inactive” each time. Besides, the Potency entry in assay [10], in [7], in assay [12], in assay [13], in assay [8] and in [14] was “inactive” throughout. For the same compound, the Potency result in assay [9] and in assay [15] was “inactive” in each case. Besides, the call in assay [19] was inactive.
Take `N#CCc1ccccc1`: the Potency result in [1], in assay [2], in assay [3], in assay [4], in assay [10] and in [6] was “inactive” throughout. Also, the Potency result in assay [11], in assay [7], in [12], in assay [13], in assay [8] and in [14] was “inactive” each time. The Potency result in [9] and in assay [15] was “inactive” in each case.
For `N#C/C(N)=C(/N)C#N`, the Potency result in assay [1], in assay [2], in assay [3], in [4], in assay [5] and in assay [10] was “inactive” each time. The Potency result in assay [6], in [11], in assay [7], in assay [12], in assay [13] and in assay [8] was “inactive” each time. In addition, the Potency result in assay [14], in [9] and in assay [15] was “inactive” throughout.
For the compound `O=C(O)C(F)(F)C(F)(F)C(F)(F)C(F)(F)C(F)(F)C(F)(F)C(F)(F)C(F)(F)C(F)(F)F`, the Potency result in [1], in [2], in assay [3], in assay [4], in assay [5] and in assay [6] was “inactive” each time. Further, the Potency result in [11], in [12], in assay [13], in assay [8], in assay [14] and in assay [9] was “inactive” each time. Moreover, the Potency entry in assay [15] is “inactive”. Also, in assay [7], the Potency was 15.5 µM [inhibitor] (active).
With `CC(C)=CCOc1c2occc2cc2ccc(=O)oc12`, the Potency entry in assay [1], in assay [4], in [18], in assay [16], in [5] and in [17] was “inactive” throughout. Further, the Potency entry in assay [10], in [6], in assay [11], in [7], in [12] and in assay [13] was “inactive” throughout. Moreover, the Potency result in [8], in [14] and in assay [15] was “inactive” each time. Further, in [2], the Potency was 26.6 µM (active). Moreover, the compound was classed as inactive in assay [19].
